Laboratory results taken from the OligoGym collection.

target: SLC26A5; assay: pooled miR-30 sensor sort-seq; sequence = guide strand; settings: shRNA
Further: reference of the scale not given here.

Row | Sequence | sensor-assay potency score (higher = more potent)
1 | TAACATTCTGCAACACAGCAAC | -0.753
2 | TATCATCTGGTACTAATCGAAC | -1.32
3 | TTGCATAGTAAATTGGTGCATT | -0.361
4 | TTTCGTTTTAATGCATTGCTAT | -0.563
5 | TTTCCAAGGACTTTGTAGCTTG | -0.312
6 | TTGTGTGTAGTCTTTCCTGGAG | -0.0771
7 | TTCTGCAACACAGCAACTGTAC | -0.438
8 | TAGTCTTTCCTGGAGGACCGGA | -0.913
9 | TATACAAGTCGCTATTTGCATA | -1.73
10 | TAAATCTTTGCATTTCCTCAGG | -0.693
11 | TTGTCCTTTGTGTGTAGTCTTT | -0.811
12 | TTAATGAGGCCAAACAACCTGC | -0.462

target: SLC26A8; assay: as above; settings: shRNA

Row | Sequence | sensor-assay potency score (higher = more potent)
13 | TTATCCTGGATAATAGTCCTAG | -0.541
14 | TGAATTGTCATTCTTGTCTGTT | -0.0701
15 | AATCGATACATACACATCCATT | -1.59
16 | TTAGGTAGTAAACATTTACAAA | -1.21
17 | TAGTCCTAGCAATAGCACCAGT | -1.08
18 | TTGAATTGTCATTCTTGTCTGT | 0.809
19 | TTTATTTTCAAATCGCTCTGTG | 0.487
20 | TTTACAAATGTAATTGAGCTGC | -0.345
21 | TAATCGATACATACACATCCAT | -0.25
22 | TTGAGCTTCATCTCTTTGGAGA | -0.991
23 | TTGATTTTTCTGAGACACGGAC | -0.723
24 | TTTTATATCTTGAATTGTCATT | -1.25
